Values joined by “and” are separate entries in the source; they are usually repeats but may differ in a detail not shown here. Equal values may be shown once. Inconclusive results are not listed. Entries that show only a call come without a potency. Active and inactive are the calls of the source. Calls come from the whole dose curve; as a rule, active = well fitted inhibition curve with a large enough effect; inconclusive = small, poorly fitted or top-dose-only effect; inactive = no such curve, though single readings can be large or run the other way.
Test: qHTS for Inhibitors of the Aldehyde Dehydrogenase Family (ALDH1A2, ALDH1A3, ALDH2, ALDH3A1) (AID 2061307); note: nearly all actives have a fitted effect of over 50% in size; for potency: test system not described further here
Settings: ALDH inhibition qHTS; series mostly up to 50.3 µM
In the case of `COc1ccc(C(=O)c2c(C)n(CC(=O)O)c3cc(OC)ccc23)cc1`, the Potency is reported as “inactive”.
With `Cc1cccc(Nc2nc(-c3ccccc3)c3cc(Cl)ccc3n2)c1` the Potency was 12.6 µM (active).
For `CC(=O)Nc1ccc(OCc2cn(CC(=O)c3ccc(O)cc3)nn2)cc1`, the Potency was “inactive”.
For `N#Cc1ccc(CN2CCC(N(CCc3ccccc3)Cc3ccccc3)CC2)cc1`, the Potency was “inactive”.
For `Cc1ccc(NS(=O)(=O)c2cc(N[C@@H](C)CO)cc3c2NC(=O)CC3)cc1C`, the Potency was “inactive”.
For `COC(=O)c1ccc(NC(=O)CN(c2cccc(C(F)(F)F)c2)S(C)(=O)=O)cc1`, the Potency was “inactive”.
For `N#Cc1nc(-c2ccc(F)cc2)oc1N1CCN(C(=O)c2ccccc2F)CC1`, the Potency was “inactive”.
For `COc1ccc(C(=O)OCC(=O)Nc2cccc(C(F)(F)F)c2)cc1OC`, the Potency was “inactive”.
With `COc1cc(O)c(C(CC(=O)N2CC(C)CC(C)C2)c2cccc(OC(C)C)c2)c(OC)c1` (stereo not given) the Potency was 12.7 µM (active).
In the case of `O=C(Nc1ncc(CN2CCCCC2)s1)c1ccc(-c2cccc([N+](=O)[O-])c2)o1`, the Potency is reported as 11.3 µM (active).
For `Cc1ccc2nc(Nc3ccc(C(=O)O)cc3)[nH]c2c1`, the Potency was 12 µM (active).
With `Nc1nc2c(s1)C(c1ccccc1)CC(=O)N2` (stereo not given) the Potency was 11.3 µM (active).
For `Cc1nc2cc(NS(=O)(=O)c3cc(C(=O)O)ccc3C)ccc2o1`, the Potency was 12.6 µM (active).
With `Cc1sc(-n2nc(-c3ccccc3)c(Cc3ccc(S(N)(=O)=O)cc3)c2N)nc1C(=O)O` the Potency was “inactive”.
In the case of `CCN1CCN(C2c3ccccc3-c3ccc(Br)cc32)CC1` (stereo not given), the Potency is reported as “inactive”.
With `CCc1ccc(CNC(=O)c2cnc3c(C)cccn3c2=O)cc1` the Potency was “inactive”.
In the case of `Cc1ccc(N2CCN(C(=S)c3ccc(-c4ccccc4[N+](=O)[O-])o3)CC2)cc1`, the Potency is reported as 3.57 µM (active).
With `Cc1sc(NC(=O)Cc2ccc3c(c2)OCO3)nc1-c1ccc2c(c1)CCN2C(=O)c1ccccc1OC(F)(F)F` the Potency was 3.16 µM (active).
For `Nc1ccc(Cn2ccc3c4c(N)nc(N)nc4ccc32)cc1`, the Potency was “inactive”.
With `CCOc1ccccc1NC(=O)c1nn(-c2ccc(OC)cc2)c(=O)c2c1c1ccccc1n2C` the Potency was “inactive”.
For `Cc1c(P(=S)(c2ccccc2)c2ccccc2)[n+]2ccccc2n1C/C=C/c1cccc(Br)c1`, the Potency was 3.16 µM (active).
In the case of `[2H]C([2H])([2H])N1CCC(N(CCc2ccccc2)Cc2ccccc2)CC1`, the Potency is reported as “inactive”.
In the case of `N#Cc1nc(-c2cccc3ccccc23)oc1NCCC1CNC1`, the Potency is reported as 15.8 µM (active).
For `O=C(Nc1ncc(CN2CCOCC2)s1)c1ccc(-c2cccc([N+](=O)[O-])c2)o1`, the Potency was 28.2 µM (active).
With `O=C(O)Cc1ccc(S(=O)(=O)N2CCCC2)s1` the Potency was 11.3 µM (active).
With `O=[N+]([O-])c1ccc(S(=O)(=O)Nc2nc(-c3ccccc3)cs2)cc1` the Potency was 3.57 µM (active).
In the case of `CCS(=O)(=O)c1nc(-c2ccc(Cl)cc2)cc(C(F)(F)F)n1`, the Potency is reported as 4.47 µM (active).
With `Cc1ccc(NC(=O)Nc2cc3c(cc2N2CCCCC2)n(C)c(=O)n3C)cc1Cl` the Potency was 3.55 µM (active) and 798 nM (active).
With `Fc1ccc(CN2CCC(N(CCc3ccccc3)Cc3ccccc3)CC2)cc1` the Potency was “inactive”.
For `Cc1cc(SCc2sc(-c3ccc(F)cc3)nc2C)ccc1OCC(=O)O`, the Potency was “inactive”.
With `O=C(O)c1ccnc(-n2cc(Br)cn2)c1` the Potency was “inactive”.
In the case of `O=C1C[C@](c2ccc(N3CCOCC3)cc2)(c2ccsc2)NC(=O)C1Sc1ccccc1Cl` (stereo not given in full), the Potency is reported as “inactive”.
For `Ic1ccc(CN2CCC(N(CCc3ccccc3)Cc3ccccc3)CC2)cc1`, the Potency was “inactive”.
For `Cc1ccc(S(=O)(=O)Nc2ccc(O)c3ccccc23)c(C)c1`, the Potency was 14.2 µM (active).
For `CCOc1ccccc1-n1c(CN2CCN(C(=O)c3ccco3)CC2)nc2cc(OC)c(OC)cc2c1=O`, the Potency was “inactive”.
For `CC(=O)c1c(C)[nH]c2ccc(O)cc12`, the Potency was “inactive”.
In the case of `CN(C)C(C(=O)N1CCN(c2ccc(C#N)cc2)CC1)c1ccccc1F` (stereo not given), the Potency is reported as “inactive”.
For `Clc1ccc(-c2noc3ncnc(N4CCCCC4)c23)cc1`, the Potency was 11.3 µM (active).
In the case of `Cc1cccc(NC(=O)C2CC(=O)N(c3ccc(S(=O)(=O)N(C)C)cc3)C2)n1` (stereo not given), the Potency is reported as “inactive”.
With `NS(=O)(=O)c1ccc(Nc2cn[nH]c2-c2cccc(-c3ccccc3)c2)cc1` the Potency was “inactive”.

— PubChem BioAssay (NCATS)
Potency is the fitted concentration of half-maximal effect.
